Screens deposited in PubChem by Broad Institute.
Hits are enriched below; roughly 0.54% of the tested compounds scored in any of these assays.
TcdB inh – TcdB glycohydrolase inhibition. P18177. TcdB glycohydrolase enzymatic assay, plate reader. inhibition, % at 9.99 µM. actives 0.24% (n = 350,000). AID 652162; in the data active means inhibition above about 10%
Mtb BioA inh – inhibitors of Mycobacterium tuberculosis BioA enzyme | purified M. tuberculosis BioA enzyme, plate reader | inhibition, % at 9.99 µM | actives 0.096% (n = 360,000) | AID 602481; in the data active means inhibition above about 40%
Vc quorum ag-1 – inducers of Vibrio cholerae quorum light production without autoinducers; activation, % at 18.7 µM; V. cholerae BH1578 lux reporter, luminescence, 6 h; AID 588436; actives 0.16% (n = 350,000); in the data active means activation mostly above about 9.7%, no sharp cut-off
FadD28 binding – inhibitors of Mycobacterium tuberculosis FadD28 bisubstrate binding | FadD28 bisubstrate probe binding, fluorescence polarization | AID 588549 | inhibition, % at 12.5 µM | actives 0.22% (n = 360,000); in the data active means inhibition above about 8.5%, passing the limit was not always enough
Vc quorum ag-2 – induces V. cholerae light production without autoinducers | shares compounds with Vc quorum ag-1 | V. cholerae BH1578 lux reporter, luminescence, 6 h | activation, % at 50 µM | 620 tested, under 10 active; call rule not given here
Large screens that a line does not name were inactive (follow-up assays come after a bar, where shown).

CC(=O)Oc1ccc(-c2ccc(C(=O)O)cc2)cc1	Vc quorum ag-1 25 (no result: TcdB inh) | Vc quorum ag-2 inactive
CCOC(=O)CC1C(=O)NCCN1C(=O)c1ccc(Cl)cc1 (configuration not stated)	none
COC(=O)c1[nH]c2ccc(F)cc2c1NC(=O)Nc1ccc(OC)cc1	none (no result: TcdB inh)
NS(=O)(=O)c1ccc(N=Nc2c(O)c(C(=O)O)cc3ccccc23)cc1	none
C[C@@H]1CN([C@@H](C)CO)C(=O)c2cccc(NC(=O)C3CCCCC3)c2O[C@@H]1CN(C)C(=O)Nc1ccc(C(F)(F)F)cc1	none (no result: Vc quorum ag-1, FadD28 binding)
c1ccn2cc(-c3ccc4c(c3)OCCO4)nc2c1	none (no result: Mtb BioA inh)
Cc1[nH]n(-c2ccccc2)c(=O)c1C(c1ccccc1[N+](=O)[O-])C(C#N)C#N (configuration not stated)	none
C[C@@H]1CN([C@H](C)CO)C(=O)c2cc(NC(=O)c3ccccc3)ccc2O[C@@H](C)CCCCO[C@@H]1CN(C)S(=O)(=O)c1cccs1	none (no result: TcdB inh, Vc quorum ag-1, FadD28 binding)
CNC[C@H]1Oc2ccc(NS(=O)(=O)c3cccs3)cc2CC(=O)N([C@@H](C)CO)C[C@@H]1C	none (no result: Vc quorum ag-1, FadD28 binding)
Cc1nn(-c2ccccc2)c(C)c1NC(=O)COC(=O)c1cccc(OC(F)F)c1	none (no result: Mtb BioA inh) | Vc quorum ag-2 inactive
C=CCc1cc(/C=N/n2cnnc2)cc(OCC)c1O	none (no result: TcdB inh)
CN(CC(=O)Nc1ccccc1Cl)C(=O)CSc1nc2ccccc2s1	none
CCCc1cc(=O)[nH]c(Nc2ccc(N3CCCCC3)cc2)n1	Vc quorum ag-1 active (no result: TcdB inh) | Vc quorum ag-2 inactive
CCc1ccc(NS(=O)(=O)c2cccs2)cc1	Vc quorum ag-1 21 | Vc quorum ag-2 inactive
Cc1ccc(S(=O)(=O)N(C)C[C@H]2OCCCC[C@H](C)Oc3ccc(NS(=O)(=O)c4ccccc4)cc3C(=O)N([C@@H](C)CO)C[C@H]2C)cc1	none (no result: Vc quorum ag-1, FadD28 binding)
Cc1ccc(C(=O)N(C)CC(=O)Nc2ccc(N3CCOCC3)cc2)s1	none | Vc quorum ag-2 inactive
COC(=O)c1[nH]c2ccc(C)cc2c1NC(=O)Nc1ccc(OC)cc1	Vc quorum ag-1 18 (no result: TcdB inh) | Vc quorum ag-2 inactive
Cc1ccc2cc(C(c3nnnn3C3CCCC3)N3CCN(c4ccc(F)cc4)CC3)c(=O)[nH]c2c1 (configuration not stated)	none (no result: TcdB inh) | Vc quorum ag-2 inactive
C[C@@H]1CN([C@H](C)CO)C(=O)Cc2cc(NC(=O)Nc3ccccc3)ccc2O[C@H]1CN(C)C(=O)Nc1ccc(C(F)(F)F)cc1	none (no result: TcdB inh, Vc quorum ag-1, FadD28 binding)
CCCCN1C(=O)C(O)(CC(=O)c2ccccn2)c2ccccc21 (configuration not stated)	Vc quorum ag-1 44 (no result: Mtb BioA inh) | Vc quorum ag-2 inactive
CC(C)C(=O)Nc1ccc2c(c1)C(=O)N(C)[C@H]1CC[C@@H](CC(=O)NCc3cccc(F)c3)O[C@@H]1CO2	none (no result: TcdB inh, Vc quorum ag-1, FadD28 binding)
CCSc1nnc(NC(=O)c2ccc(Br)s2)s1	none (no result: TcdB inh)
CN(c1ccccc1)S(=O)(=O)c1nnc(NC(=O)C2CCCCC2)s1	Vc quorum ag-1 19 | Vc quorum ag-2 inactive
Cc1sc2ncn(CC(=O)NCC3COc4ccccc4O3)c(=O)c2c1S(=O)(=O)N1CCOCC1 (configuration not stated)	none (no result: Mtb BioA inh)
C[C@H]1CN([C@@H](C)CO)C(=O)c2cc(-c3ccncc3)cnc2O[C@H]1CN(C)S(=O)(=O)c1ccc(F)cc1	none (no result: Vc quorum ag-1, FadD28 binding)
O=C(NCc1ccccn1)C(C(=O)c1ccc(F)cc1)n1ccccc1=O (configuration not stated)	none (no result: TcdB inh) | Vc quorum ag-2 inactive
Cc1cccc(C(=O)NCC(c2cccs2)N2CCOCC2)c1 (configuration not stated)	none | Vc quorum ag-2 inactive
Oc1ccc(-c2cn3c(n2)SCC3)cc1	Vc quorum ag-1 17 (no result: TcdB inh) | Vc quorum ag-2 inactive
Cc1cc(C)c2cc(C(c3nnnn3C3CCCC3)N3CCOCC3)c(=O)[nH]c2c1 (configuration not stated)	none (no result: TcdB inh)
CCCCc1ccc(Nc2nc(CCC)cc(=O)[nH]2)cc1	none (no result: TcdB inh)
Cc1cc(COc2ccccc2O)on1	none (no result: TcdB inh) | Vc quorum ag-2 inactive
CCN(CC(=O)Nc1c(F)cccc1F)C(=O)c1ccc(C)c(S(=O)(=O)N2CCCCC2)c1	none (no result: TcdB inh) | Vc quorum ag-2 inactive
N#CCCN(C(=O)COC(=O)c1ccc2c(c1)OCO2)c1ccccc1	none
S=c1[nH]c2ccccc2n1Cc1ccccc1	none
O=C(Cn1cccc1C(=O)c1ccccc1)NCCN1CCCCCC1	none (no result: TcdB inh) | Vc quorum ag-2 inactive
Cc1nn(-c2ccccc2)c(C)c1NC(=O)COC(=O)c1ccccc1	none
C[C@H](CO)N1C[C@H](C)[C@@H](CN(C)Cc2ccccc2)Oc2ccc(NS(=O)(=O)c3ccccc3)cc2C1=O	none (no result: Vc quorum ag-1, FadD28 binding)
COc1ccc(OC)c(S(=O)(=O)N2CCC(C(=O)N3CCc4ccccc4C3)CC2)c1	none (no result: TcdB inh, Mtb BioA inh) | Vc quorum ag-2 inactive
CCCn1nnnc1SCC(=O)c1ccc2c(c1)OCCO2	Vc quorum ag-1 65 (no result: TcdB inh) | Vc quorum ag-2 inactive
